Data from PubChem BioAssay.

Test system: not listed separately
Experiment: compound binding in COS7 lysate, probe aLAP1, primary screen, cell lysate, small-molecule microarray (AID 1124);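 note: lysate comes from COS7 cells expressing LAP1 and is applied at 0.3 µg/mL; score merges spot fluorescence near 667 nm with signal-to-noise over triplicate slides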
Details: probe aLAP1, fluorescence, higher = more signal
With O=C1C2C=CC(C(O)c3ccco3)N(Nc3ccccc3F)C2C(=O)N1c1ccccc1 (configuration not stated) the composite z-score was 0.433. COc1ccc([Si](C)(C)[C@@H]2[C@@H](CCO)O[C@]3(C(=O)N(Cc4cccc(NC(=O)[C@H](C)O)c4)c4ccccc43)[C@H]2C)cc1 gave a composite z-score of 0.523. CC(C)N1C(=O)C[C@@](C(=O)NC2CC2)(c2ccc([N+](=O)[O-])cc2)[C@H]1c1ccc(CO)cc1 gave a composite z-score of 0.965. Compound Oc1ccc2cc[n+](Cc3cc4c(cc3Br)OCO4)cc2c1 has a composite z-score of -0.127. Compound CCOC(=O)C[C@H]1[C@H](OC(=O)c2ccc(-c3ccccc3)cc2)[C@@H](NC(=O)CC(C)C)c2cc(OCCCO)ccc2N1C(=O)c1ccc2ccccc2n1 has a composite z-score of -0.259. For CCCCC(CC)C(O)C1C=CC2C(=O)N(c3ccccc3)C(=O)C2N1Nc1ccccc1F (configuration not stated), the composite z-score was 0.51. CCOC(=O)C[C@H]1[C@H](OC(=O)c2ccccc2-c2ccccc2)[C@@H](NC(=O)c2ccc3ccccc3n2)c2cc(OCCCO)ccc2N1C(=O)Cc1ccc(OC)cc1 gave a composite z-score of 0.134. COCCCNC(=O)[C@@]1(CCC(=O)OC(C)(C)C)N=C(c2ccc(OCCCO)cc2)O[C@H]1c1ccccc1N=[N+]=[N-] showed a composite z-score of 0.843. In the case of OCCCC1=CC(c2ccc(CN3CCCC3)cc2)N(Cc2cc3c(cc2Br)OCO3)CC1 (configuration not stated), the composite z-score is reported as 0.597. CCOC(=O)C[C@H]1[C@H](OC(=O)Cc2ccc3c(c2)OCO3)[C@@H](NC(=O)C2CCCCC2)c2cc(OCCCO)ccc2N1C(=O)c1ccccc1 showed a composite z-score of 0.124. With COCC(=C=CC[C@H](O)c1ccccc1OCCO)C[C@H](O)c1ccccn1 the composite z-score was -0.144. For [N-]=[N+]=NCc1ccccc1[C@@H]1OC(c2ccc(OCCCO)cc2)=N[C@]1(CCS(=O)(=O)c1ccccc1)C(=O)O, the composite z-score was 0.0649.

Test system: Sam68 (KHDRBS1)
Experiment: Sam68 small-molecule binders, primary screen, biochemical, small-molecule microarray, 635 nm fluorescence (AID 1125);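 note: score merges 667 nm channel intensity with signal to noise over triplicate slides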
Details: small-molecule microarray binding, higher = more signal
[N-]=[N+]=Nc1ccccc1C[C@@]1(C(=O)N2CCOCC2)N=C(c2ccc(OCCCO)cc2)O[C@@H]1c1ccccc1 showed a composite z-score of 1.32. For [N-]=[N+]=Nc1ccccc1C[C@]1(C(=O)O)COC(c2ccc(OCCCO)cc2)=N1, the composite z-score was -0.566. COCCOC(=O)N1C(=O)[C@@]2(c3cc(C#CC4=CCCCC4)ccc31)[C@H](c1ccccc1OCCO)N1[C@H](c3ccccc3)[C@H](c3ccccc3)OC(=O)[C@H]1[C@@H]2C(=O)N1CCN(c2ncccn2)CC1 showed a composite z-score of 1.06. With O=C1O[C@@H](c2ccccc2)[C@@H](c2ccccc2)N2[C@@H](c3ccc(OCCO)cc3)[C@]3(C(=O)Nc4ccc(C#CC5=CCCCC5)cc43)[C@@H](C(=O)NC[C@H](O)c3ccccc3)[C@H]12 the composite z-score was 1.3. Compound [N-]=[N+]=Nc1ccccc1C[C@]1(C(=O)NCCN2CCOCC2)COC(c2ccc(OCCCO)cc2)=N1 has a composite z-score of 1.15. Compound O=C1OCCC=C[C@H]2OC34C=CCN(Cn5nnc6ccccc65)C(=O)[C@H]3N(CCCO)C(=O)[C@@H]4C12 (some centres not stated) has a composite z-score of -0.674. CC(C)[Si](C#C[Si](C(C)C)(C(C)C)C(C)C)(O[C@H](c1ccccc1)c1cn(Cc2ccccc2)nn1)C(C)C gave a composite z-score of 1.02. CC(C)N1C(=O)C[C@@](C(=O)O)(c2ccc([N+](=O)[O-])cc2)[C@H]1c1ccc(CO)cc1 showed a composite z-score of 0.69. With C=CCC(OC(C)=O)[C@@H]1[C@@H](N(Cc2ccc(-c3ccccc3)cc2)C(=O)c2ccc(-c3ccccc3)cc2)c2cc(OCCCO)ccc2N1C(=O)c1ccc2ccccc2c1 (some centres not stated) the composite z-score was 0.352. COc1ccc([Si](C)(C)[C@@H]2[C@@H](CCO)O[C@]3(C(=O)N(Cc4ccccc4)c4ccc(N5CCOC5=O)cc43)[C@H]2C)cc1 showed a composite z-score of 1.32. For [N-]=[N+]=Nc1ccccc1C[C@]1(C(=O)NCC(O)CO)COC(c2ccc(OCCCO)cc2)=N1 (some centres not stated), the composite z-score was -0.206. CN(C)CCCCCCNC(=O)[C@@H]1C[C@@H]2C(=O)N3CCC[C@H]3C(=O)N2[C@@H]1c1cccc(OCCO)c1 showed a composite z-score of 1.31. For CCOC(=O)C[C@H]1[C@H](OC(=O)c2cc3ccccc3oc2=O)[C@@H](NC(=O)c2ccccc2)c2cc(OCCCO)ccc2N1C(=O)c1ccccc1, the composite z-score was 0.64. Work on O=C1C2C=CC(C(O)c3cccc(O)c3)N(Nc3ccc([N+](=O)[O-])cc3)C2C(=O)N1c1ccccc1 (configuration not stated) yielded a composite z-score of 0.821. Work on C=CC[C@@]1(C(=O)NCCCOC)N=C(c2ccc(OCCCO)cc2)O[C@@H]1c1ccccc1 yielded a composite z-score of 0.316. CCCCC(=C=CC[C@H](O)c1ccc(OCCO)cc1)CCO gave a composite z-score of 0.195. In the case of C=C(C(=O)CC[C@H](OC(=O)c1ccccc1-c1ccccc1C(=O)O)c1cccc(OCCO)c1)C(C)C, the composite z-score is reported as -0.192. For COC(=O)[C@]1(CCS(=O)(=O)c2ccccc2)N=C(c2ccc(OCCCO)cc2)O[C@@H]1c1ccccc1N=[N+]=[N-], the composite z-score was 1.29. C=C(/C(=C/C[C@H](OC(=O)c1ccncc1)c1ccc(CO)o1)c1cnc2ccccc2c1)C(C)C showed a composite z-score of 1.12. Work on CC[C@@H]1C=C(C(=O)O)[C@H](c2ccc(C#N)cc2)N1S(=O)(=O)c1ccc(C)cc1 yielded a composite z-score of 1.09. CCCCCCCCCCC(O)C1C=CC2C(=O)N(c3ccccc3)C(=O)C2N1Nc1ccc(C#N)cc1 (configuration not stated) showed a composite z-score of 1.34. CC[C@@H]1C=C(C(=O)O)[C@H](c2ccccc2)N1S(=O)(=O)c1ccc(C)cc1 showed a composite z-score of 0.95. Work on O=C1O[C@H](c2ccccc2)[C@H](c2ccccc2)N2[C@H]1[C@@H](C(=O)O)[C@]1(C(=O)Nc3ccc(C#CCCO)cc31)[C@H]2c1ccccc1OCCO yielded a composite z-score of 0.794. O=C1C2C=CC(C(O)c3ccco3)N(Nc3ccccc3F)C2C(=O)N1c1ccccc1 (configuration not stated) showed a composite z-score of 0.309. With COc1ccc([Si](C)(C)[C@@H]2[C@@H](CCO)O[C@]3(C(=O)N(Cc4cccc(NC(=O)[C@H](C)O)c4)c4ccccc43)[C@H]2C)cc1 the composite z-score was 1.31. Work on CC(C)N1C(=O)C[C@@](C(=O)NC2CC2)(c2ccc([N+](=O)[O-])cc2)[C@H]1c1ccc(CO)cc1 yielded a composite z-score of -0.203. Work on Oc1ccc2cc[n+](Cc3cc4c(cc3Br)OCO4)cc2c1 yielded a composite z-score of -0.538. CCOC(=O)C[C@H]1[C@H](OC(=O)c2ccc(-c3ccccc3)cc2)[C@@H](NC(=O)CC(C)C)c2cc(OCCCO)ccc2N1C(=O)c1ccc2ccccc2n1 gave a composite z-score of 0.787. In the case of CCCCC(CC)C(O)C1C=CC2C(=O)N(c3ccccc3)C(=O)C2N1Nc1ccccc1F (configuration not stated), the composite z-score is reported as 1.12. For CCOC(=O)C[C@H]1[C@H](OC(=O)c2ccccc2-c2ccccc2)[C@@H](NC(=O)c2ccc3ccccc3n2)c2cc(OCCCO)ccc2N1C(=O)Cc1ccc(OC)cc1, the composite z-score was 0.368. Work on COCCCNC(=O)[C@@]1(CCC(=O)OC(C)(C)C)N=C(c2ccc(OCCCO)cc2)O[C@H]1c1ccccc1N=[N+]=[N-] yielded a composite z-score of 1.25. OCCCC1=CC(c2ccc(CN3CCCC3)cc2)N(Cc2cc3c(cc2Br)OCO3)CC1 (configuration not stated) gave a composite z-score of -0.063. In the case of CCOC(=O)C[C@H]1[C@H](OC(=O)Cc2ccc3c(c2)OCO3)[C@@H](NC(=O)C2CCCCC2)c2cc(OCCCO)ccc2N1C(=O)c1ccccc1, the composite z-score is reported as 0.249. Compound COCC(=C=CC[C@H](O)c1ccccc1OCCO)C[C@H](O)c1ccccn1 has a composite z-score of 0.544. [N-]=[N+]=NCc1ccccc1[C@@H]1OC(c2ccc(OCCCO)cc2)=N[C@]1(CCS(=O)(=O)c1ccccc1)C(=O)O gave a composite z-score of 0.585.
